Assay results published in PubChem BioAssay.
Active and inactive are the calls of the source.

Columns and labels:
[1] = binders of probe aFSTL3 on microarray, primary screen, stem cell growth factor project, biochemical, small-molecule microarray, fluorescence 635/667 (AID 1064); conditions: higher = more signal;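 also: measures binding of the biotinylated anti-FSTL3 antibody to printed compounds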
[2] = binders from COS7 lysate, DM2A8 probe, primary screen, torsin A project, cell lysate, small-molecule microarray, fluorescence 635/667 (AID 1065); conditions: higher = more signal, COS7 lysate expressing mutant human TOR1A
[3] = binders of probe aFGF2 on microarray, primary screen, stem cell growth factor project, biochemical, small-molecule microarray, fluorescence 635/667 (AID 1067); conditions: higher = more signal;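 also: measures binding of biotinylated aFGF2 protein to printed compounds on slides; z-score merges feature fluorescence and signal-to-noise across triplicate slides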
[4] = binders of probe aFGF10 on microarray, primary screen, stem cell growth factor project, biochemical, small-molecule microarray, fluorescence 635/667 (AID 1071); conditions: higher = more signal;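 also: score merges 667 nm spot intensity and signal to noise from triplicate slides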
[5] = target: Neurogenic locus notch homolog protein 2 (Homo sapiens) (UniProt Q04721); assay: Notch2 binders on small-molecule microarrays, primary screen, biochemical, small-molecule microarray, 635 nm fluorescence, stem cell growth factors (AID 1073); conditions: Notch2 binding, higher = more signal
[6] = target: Pro-neuregulin-1, membrane-bound isoform (Homo sapiens) (UniProt Q02297); assay: NRG1 binders on small-molecule microarrays, primary screen, psychiatric disease protein project, biochemical, small-molecule microarray, fluorescence 635/667 (AID 1075); conditions: NRG1 binding, 635 nm fluorescence, higher = more signal;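 also: score combines 667 nm spot fluorescence with signal to noise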
[7] = test system: Neuregulin-1 EGF-like domain; assay: binders of neuregulin-1 EGF-like domain, primary screen, biochemical, small-molecule microarray, 635 nm fluorescence (AID 1081); conditions: small-molecule microarray binding, higher = more signal;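 also: binding of the protein to compounds printed on small-molecule microarray slides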
[8] = FRG1 promoter luciferase signal modulators, primary screen, FRG1 inhibition for FSHD, cell-based, C2C12 myotubes, firefly/Renilla luciferase, luminescence (AID 1084); conditions: higher = more signal, called active from +8 up or from −8 down
[9] = binders of probe aFST on microarray, primary screen, stem cell growth factor project, biochemical, small-molecule microarray, fluorescence 635/667 (AID 1086); conditions: higher = more signal;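 also: score merges 667 nm fluorescence with signal-to-noise of each printed compound spot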
[10] = binders of probe aHhip on microarray, primary screen, stem cell growth factor project, biochemical, small-molecule microarray, fluorescence 635/667 (AID 1087); conditions: higher = more signal;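 also: score merges spot fluorescence at 667nm with spot signal to noise ratio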
[11] = test system: PRMT1 (protein arginine N-methyltransferase 1); assay: PRMT1 binders on small-molecule microarrays, primary screen, biochemical, small-molecule microarray, 635 nm fluorescence (AID 1088); conditions: small-molecule microarray binding, higher = more signal;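 also: binding of Prmt1 protein to compounds spotted on small-molecule microarray slides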
[12] = yeast growth modulation, basal conditions, primary screen, YJM789 clinical isolate, OD600, 24 h (AID 1089);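 also: growth of clinical yeast isolate S. cerevisiae YJM 789 seeded 1000 cells per well; test concentration not given here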; conditions: S. cerevisiae YJM789 growth, higher = more signal, called active from +8 up or from −8 down
[13] = fission yeast growth modulation, primary screen, strain 972, OD600, 24 h, no modulator (AID 1090);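 also: basal condition with compound alone and no growth modifier present; test concentration not given here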; conditions: S. pombe 972 growth, higher = more signal, called active from +8 up or from −8 down
[14] = S. cerevisiae growth modulation with rapamycin, primary screen, strain BY4716, OD600, 96 h (AID 1091); conditions: higher = more signal, called active from +8 up or from −8 down; also: test concentration not given here
[15] = target: Torsin-1A-interacting protein 2 (Homo sapiens) (UniProt Q8NFQ8); assay: LULL1 binders on small-molecule microarray, primary screen, cell lysate, human LULL1 lysate, 635/667 nm fluorescence (AID 1092); conditions: hLULL1 lysate binding, 635 nm fluorescence, higher = more signal;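 also: probe is lysate of COS7 cells overexpressing human LULL1; score merges per-feature 667 nm fluorescence with signal-to-noise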
[16] = E. coli growth modulation, two-sided OD650, primary screen, E. coli filamentation project, strain DRC41, 24 h (AID 1093); conditions: OD650, 24 h, higher = more signal, called active from +8 up or from −8 down;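 also: MC1000 strain lacking acrAB efflux and sulA so SOS filamentation is blocked; test concentration not given here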
[17] = small-molecule microarray binders of probe aLefty2, primary screen, biochemical, biotinylated probe, 635/667 nm fluorescence (AID 1094); conditions: higher = more signal;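 also: score merges spot fluorescence near 667 nm with spot signal-to-noise ratio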
[18] = test system: Noggin (protein binding on small-molecule microarray); assay: Noggin binders on small-molecule microarray, primary screen, biochemical, 635/667 nm fluorescence (AID 1095); conditions: 635 nm fluorescence, higher = more signal;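 also: score merges 667 nm feature fluorescence with signal to noise over triplicate slides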
[19] = target: Neurogenic locus notch homolog protein 3 (Homo sapiens) (UniProt Q9UM47); assay: NOTCH3 binders on small-molecule microarray, primary screen, biochemical, 635/667 nm fluorescence (AID 1096); conditions: NOTCH3 binding, 635 nm fluorescence, higher = more signal
[20] = small-molecule microarray binders of probe aEGFR, primary screen, biochemical, biotinylated probe, 635/667 nm fluorescence (AID 1097); conditions: higher = more signal;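 also: probe is a biotinylated anti-EGFR antibody binding compounds printed on slides; score combines fluorescence near 667 nm and signal to noise of each spot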

Chain of Pro-neuregulin-1, membrane-bound isoform (Homo sapiens) (Q02297 whole entry, looked up, the tested form may be a part, canonical isoform): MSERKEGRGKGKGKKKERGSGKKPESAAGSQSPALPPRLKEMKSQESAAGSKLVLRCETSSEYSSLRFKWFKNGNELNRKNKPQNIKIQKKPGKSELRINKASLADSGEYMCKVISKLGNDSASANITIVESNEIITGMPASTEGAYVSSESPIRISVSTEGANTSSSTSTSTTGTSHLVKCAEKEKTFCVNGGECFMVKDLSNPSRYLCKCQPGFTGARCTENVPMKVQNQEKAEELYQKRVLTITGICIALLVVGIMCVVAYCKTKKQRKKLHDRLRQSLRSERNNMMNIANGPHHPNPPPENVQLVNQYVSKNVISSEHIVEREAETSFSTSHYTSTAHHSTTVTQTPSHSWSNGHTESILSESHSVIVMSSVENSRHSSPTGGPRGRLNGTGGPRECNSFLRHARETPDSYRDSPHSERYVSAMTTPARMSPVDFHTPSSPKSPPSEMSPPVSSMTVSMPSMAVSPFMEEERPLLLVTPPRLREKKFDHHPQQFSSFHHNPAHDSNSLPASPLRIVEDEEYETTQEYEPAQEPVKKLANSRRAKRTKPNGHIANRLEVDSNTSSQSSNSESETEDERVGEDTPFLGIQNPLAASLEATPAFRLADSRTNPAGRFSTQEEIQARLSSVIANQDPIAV
Chain of Neurogenic locus notch homolog protein 2 (Homo sapiens) (Q04721 whole entry, looked up, canonical isoform): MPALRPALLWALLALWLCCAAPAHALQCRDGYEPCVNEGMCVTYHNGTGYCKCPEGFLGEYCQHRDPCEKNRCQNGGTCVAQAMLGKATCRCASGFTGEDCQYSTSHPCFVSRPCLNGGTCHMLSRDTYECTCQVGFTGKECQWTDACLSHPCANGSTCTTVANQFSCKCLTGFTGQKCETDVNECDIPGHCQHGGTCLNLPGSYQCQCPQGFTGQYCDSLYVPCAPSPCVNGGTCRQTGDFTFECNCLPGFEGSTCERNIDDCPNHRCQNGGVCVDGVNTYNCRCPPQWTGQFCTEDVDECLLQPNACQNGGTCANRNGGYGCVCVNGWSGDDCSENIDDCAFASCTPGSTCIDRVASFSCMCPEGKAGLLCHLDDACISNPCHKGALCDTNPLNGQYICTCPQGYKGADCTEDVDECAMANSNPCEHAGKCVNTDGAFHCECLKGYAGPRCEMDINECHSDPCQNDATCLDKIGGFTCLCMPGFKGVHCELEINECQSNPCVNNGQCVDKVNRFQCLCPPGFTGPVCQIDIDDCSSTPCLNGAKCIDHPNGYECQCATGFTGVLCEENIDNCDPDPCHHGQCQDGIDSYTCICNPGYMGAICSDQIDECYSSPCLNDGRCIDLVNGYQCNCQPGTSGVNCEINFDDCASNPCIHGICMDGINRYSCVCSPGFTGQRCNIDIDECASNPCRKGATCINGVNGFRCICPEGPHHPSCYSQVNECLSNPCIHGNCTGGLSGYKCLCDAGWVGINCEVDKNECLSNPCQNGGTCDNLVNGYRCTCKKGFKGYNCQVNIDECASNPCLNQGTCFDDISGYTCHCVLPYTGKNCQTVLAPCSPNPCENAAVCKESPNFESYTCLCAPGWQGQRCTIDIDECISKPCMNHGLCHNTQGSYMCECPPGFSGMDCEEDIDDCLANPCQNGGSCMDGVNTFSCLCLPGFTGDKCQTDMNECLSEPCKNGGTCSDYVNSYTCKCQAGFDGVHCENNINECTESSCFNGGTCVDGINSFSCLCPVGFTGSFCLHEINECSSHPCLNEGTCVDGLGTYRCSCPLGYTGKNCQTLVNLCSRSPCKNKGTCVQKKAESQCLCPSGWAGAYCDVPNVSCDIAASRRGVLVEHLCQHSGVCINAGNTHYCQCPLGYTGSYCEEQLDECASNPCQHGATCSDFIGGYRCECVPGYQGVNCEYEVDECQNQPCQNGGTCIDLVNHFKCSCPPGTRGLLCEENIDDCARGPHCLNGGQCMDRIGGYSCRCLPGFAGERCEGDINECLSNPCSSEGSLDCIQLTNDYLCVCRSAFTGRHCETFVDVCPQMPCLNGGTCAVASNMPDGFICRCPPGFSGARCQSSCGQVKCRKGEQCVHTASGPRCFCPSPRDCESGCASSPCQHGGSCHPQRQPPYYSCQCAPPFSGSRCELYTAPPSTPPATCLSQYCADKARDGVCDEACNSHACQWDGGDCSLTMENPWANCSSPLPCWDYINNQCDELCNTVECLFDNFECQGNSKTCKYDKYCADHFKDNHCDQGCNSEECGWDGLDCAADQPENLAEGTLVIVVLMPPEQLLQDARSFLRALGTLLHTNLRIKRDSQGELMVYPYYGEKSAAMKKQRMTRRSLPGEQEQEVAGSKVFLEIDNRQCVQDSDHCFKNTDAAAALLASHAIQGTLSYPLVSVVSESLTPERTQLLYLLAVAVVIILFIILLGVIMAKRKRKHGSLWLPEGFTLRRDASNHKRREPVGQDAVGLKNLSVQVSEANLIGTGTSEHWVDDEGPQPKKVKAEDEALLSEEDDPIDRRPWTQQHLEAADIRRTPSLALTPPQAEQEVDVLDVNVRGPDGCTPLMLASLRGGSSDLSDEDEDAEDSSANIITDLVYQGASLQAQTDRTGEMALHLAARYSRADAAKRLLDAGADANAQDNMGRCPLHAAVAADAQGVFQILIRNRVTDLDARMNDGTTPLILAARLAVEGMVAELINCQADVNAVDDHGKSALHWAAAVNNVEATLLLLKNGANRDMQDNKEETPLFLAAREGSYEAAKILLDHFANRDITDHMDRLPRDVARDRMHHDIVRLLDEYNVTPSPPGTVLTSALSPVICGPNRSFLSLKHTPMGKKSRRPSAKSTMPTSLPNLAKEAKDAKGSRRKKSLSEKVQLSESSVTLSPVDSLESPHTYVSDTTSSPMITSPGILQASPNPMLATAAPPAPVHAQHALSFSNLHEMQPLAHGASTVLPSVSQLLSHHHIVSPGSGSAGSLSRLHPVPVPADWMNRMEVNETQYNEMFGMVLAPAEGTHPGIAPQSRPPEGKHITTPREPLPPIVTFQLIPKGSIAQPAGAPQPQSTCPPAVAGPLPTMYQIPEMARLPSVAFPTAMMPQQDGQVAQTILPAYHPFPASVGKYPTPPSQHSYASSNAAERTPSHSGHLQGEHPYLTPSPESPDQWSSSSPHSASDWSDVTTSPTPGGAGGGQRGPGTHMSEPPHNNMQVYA
Chain of Torsin-1A-interacting protein 2 (Homo sapiens) (Q8NFQ8 whole entry, looked up): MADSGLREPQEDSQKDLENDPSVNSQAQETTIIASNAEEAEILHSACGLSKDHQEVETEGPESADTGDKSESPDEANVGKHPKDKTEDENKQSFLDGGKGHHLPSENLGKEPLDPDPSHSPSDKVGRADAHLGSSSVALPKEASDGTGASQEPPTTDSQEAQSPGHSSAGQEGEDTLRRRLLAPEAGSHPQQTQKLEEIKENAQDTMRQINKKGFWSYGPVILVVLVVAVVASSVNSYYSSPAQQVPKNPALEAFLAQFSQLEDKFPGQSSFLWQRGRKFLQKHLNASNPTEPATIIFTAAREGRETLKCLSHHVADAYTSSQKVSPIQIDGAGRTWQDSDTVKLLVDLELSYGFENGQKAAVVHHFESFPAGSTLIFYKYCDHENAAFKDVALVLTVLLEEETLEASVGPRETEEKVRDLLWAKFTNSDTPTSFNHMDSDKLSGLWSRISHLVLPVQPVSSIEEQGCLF

| Compound | composite z-score [1] | composite z-score [2] | composite z-score [3] | composite z-score [4] | composite z-score [5] | composite z-score [6] | composite z-score [7] | z-score [8] | composite z-score [9] | composite z-score [10] | composite z-score [11] | z-score [12] | z-score [13] | z-score [14] | composite z-score [15] | z-score [16] | composite z-score [17] | composite z-score [18] | composite z-score [19] | composite z-score [20] |
| --- | --- | --- | --- | --- | --- | --- | --- | --- | --- | --- | --- | --- | --- | --- | --- | --- | --- | --- | --- | --- |
| O=C1C=C[C@@H](O)[C@@H]2[C@@H]3C(=O)N(Cc4ccc5c(c4)OCO5)C(=O)[C@@H]3CC[C@@H]12 | -0.624 | -0.0026 | -0.0925 | 0.28 | 0.628 | 0.199 | 0.764 | 0.189 (inactive) | 0.233 | 0.0722 | -0.846 | 0.564 (inactive) | -0.681 (inactive) | 0.621 (inactive) | 0.221 | 0.446 (inactive) | -0.116 | 0.652 | 0.676 | -0.0731 |
| COc1ccc(-c2cnnc(CCCn3ccnc3-c3ccccc3)n2)cc1 | -0.368 | 1.45 | -0.121 | 0.763 | 0.426 | 0.278 | 0.585 | 0.64 (inactive) | 0.117 | -0.12 | 0.576 | -0.128 (inactive) | -0.513 (inactive) | 1.36 (inactive) | 0.662 | 0.222 (inactive) | -0.125 | 0.592 | 0.876 | 0.137 |
| C=CC[C@@H]1C=C[C@H](ON=C[C@@H](NS(=O)(=O)c2ccc(C)cc2)[C@H](C)C=CCC(=O)OC)[C@@H](CO)O1 | -0.172 | 0.571 | -0.134 | 0.2 | -0.0681 | -0.209 | 0.476 | -0.0545 (inactive) | -0.0961 | 0.289 | -0.248 | -0.605 (inactive) | 0.757 (inactive) | -0.0333 (inactive) | 0.324 | 0.354 (inactive) | -0.11 | 0.659 | -0.531 | -0.0715 |
| CC(=O)OC[C@H]1O[C@@H](ON=C(C)CCC(=O)OC[C@H]2O[C@H](C#Cc3ccccc3)C=C[C@@H]2Oc2ccc(C)cc2)[C@H](OC(C)=O)[C@@H](OC(C)=O)[C@@H]1OC(C)=O | -0.65 | 0.745 | 0.0309 | 1.12 | 0.951 | 0.51 | 0.938 | 0.66 (inactive) | 0.31 | -0.0994 | 1.54 | 0.82 (inactive) | 0.882 (inactive) | -0.211 (inactive) | 2.3 | 0.142 (inactive) | -0.122 | 1.36 | 0.936 | -0.0455 |
| C[C@@H]1CC[C@H]2C(=O)OC(CN3C(=O)c4ccccc4C3=O)CN2[C@H]1c1ccc(Br)cc1 (stereo not given in full) | -0.138 | 1 | -0.133 | 0.0468 | 0.315 | 0.48 | -0.429 | 1.11 (inactive) | 0.362 | -0.132 | 0.658 | 0.341 (inactive) | 0.35 (inactive) | -0.338 (inactive) | 1.38 | 0.725 (inactive) | -0.185 | -0.263 | 0.361 | -0.0703 |
| CC(=O)OC[C@H]1O[C@H](CCON=C(C)C)C=C[C@@H]1OC(C)=O | -0.711 | -0.224 | -0.116 | 0.146 | 0.121 | -0.172 | -0.529 | 0.2 (inactive) | 0.36 | -0.0645 | 0.0126 | 0.765 (inactive) | 0.568 (inactive) | 0.748 (inactive) | 0.24 | 0.193 (inactive) | -0.152 | 0.373 | 0.0158 | -0.0364 |
| COc1ccc(COC(=O)NN=C2C[C@@H](O)[C@@H](O)[C@@H]3[C@@H]4C(=O)N(C[C@@H]5CCCO5)C(=O)[C@@H]4CC[C@@H]23)cc1 | -0.227 | 0.359 | -0.156 | 0.878 | -0.0739 | 0.393 | 0.775 | -0.913 (inactive) | 0.0269 | -0.117 | 0.674 | 0.137 (inactive) | 0.467 (inactive) | -0.389 (inactive) | 0.486 | 0.859 (inactive) | -0.145 | 0.585 | 0.106 | -0.1 |
| C[C@]12CCC3c4ccc(OCC5CO5)cc4CCC3C1CC[C@@H]2O (stereo not given in full) | 0.157 | 0.258 | -0.0415 | 0.381 | 1.04 | 0.703 | 1.07 | 1.05 (inactive) | 0.473 | -0.0994 | 0.205 | 0.199 (inactive) | -4.77 (inactive) | -0.494 (inactive) | 2.11 | 0.392 (inactive) | 0.124 | 0.0768 | 0.162 | 0.0025 |
| CCOC(=O)[C@H](CC(C)C)NC(=O)CCC1CC(OC(=O)NCc2ccc3c(c2)OCO3)CC2(CCCC(COC(=O)NCCOc3ccccc3)O2)O1 (stereo not given in full) | -0.538 | 0.143 | -0.11 | 0.652 | 1.36 | 0.843 | 0.943 | 0.929 (inactive) | 0.0762 | 0.276 | 1.17 | -0.337 (inactive) | 0.774 (inactive) | -0.211 (inactive) | 1.68 | 0.097 (inactive) | -0.0928 | 0.878 | 1.11 | -0.013 |
| COC(=O)C(C(=O)OC)C1CCCC(=O)C1 (stereo not given) | -0.414 | 1.45 | -0.0611 | 0.353 | 0.329 | -0.146 | -0.127 | 0.335 (inactive) | 0.406 | -0.264 | -0.734 | 0.069 (inactive) | 0.389 (inactive) | 0.751 (inactive) | 0.291 | -0.195 (inactive) | -0.0362 | 0.365 | 0.655 | -0.0952 |
